Screening results from PubChem BioAssay.
Sampled rows, rich in hits. Any-hit rate of the full collection: about 2.4%.
HSF-1 act: increases HSF-1 driven luciferase reporter signal. NIH3T3-HGL HSF-1 luciferase reporter, MG132, 8 h; 100% = twice DMSO control signal. activation, % at 9 µM. 300,000 compounds, 1.7% hits. AID 504408;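 active = mean replicate activation of at least 50% with a set share of replicates each reaching 50%; inconclusive = only one of those two conditions met; inactive = mean below 50% and too few replicates reaching it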;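 also: 0% = median of the neutral control wells and 100% = twice that signal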
NOD2 RIPK2 PPI: blocks binding of human NOD2 to RIPK2 | 360,000 compounds, 0.38% hits | AID 624267 | inhibition, % at 4.98 µM | CHO BLA complementation NOD2-RIPK2, CCF4 ratio | O43353; in the data active = inhibition above about 21%;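 also: 0% = vehicle only and 100% = reference blocker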
TLR4-MyD88 BLA: TLR4-MyD88 interaction inhibition in cells | inhibition, % at 8.4 µM | AID 861 | 200,000 compounds, 0.18% hits | O00206+Q99836 | HeLa CL3-4 TLR4/MyD88 BLA complementation, FRET ratio; in the data active = inhibition above about 25%;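 also: 0% = vehicle and 100% = reference inhibitor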
TLR9-MyD88 inh: TLR9-MyD88 interaction inhibition; inhibition, % at 4.98 µM; 340,000 compounds, 0.21% hits; CHO BLA complementation TLR9-MyD88, CCF4 FRET ratio; Q9NR96+Q99836; AID 504734;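 active = inhibition above the mean over all tested compounds plus 3 SD, cut at about 21% in these data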;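 also: 0% = DMSO only wells and 100% = clavulanate BLA inhibitor control wells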
Target sequence (Q99836 whole entry, looked up): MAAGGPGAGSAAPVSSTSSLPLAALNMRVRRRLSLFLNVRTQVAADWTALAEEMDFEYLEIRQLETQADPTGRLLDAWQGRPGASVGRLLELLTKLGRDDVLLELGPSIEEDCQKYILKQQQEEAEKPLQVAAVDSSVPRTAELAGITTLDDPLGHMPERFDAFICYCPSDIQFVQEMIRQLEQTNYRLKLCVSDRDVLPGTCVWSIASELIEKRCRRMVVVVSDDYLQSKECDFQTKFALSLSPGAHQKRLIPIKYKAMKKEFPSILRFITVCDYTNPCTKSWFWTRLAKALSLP
Target sequence (Q9NR96 whole entry, looked up): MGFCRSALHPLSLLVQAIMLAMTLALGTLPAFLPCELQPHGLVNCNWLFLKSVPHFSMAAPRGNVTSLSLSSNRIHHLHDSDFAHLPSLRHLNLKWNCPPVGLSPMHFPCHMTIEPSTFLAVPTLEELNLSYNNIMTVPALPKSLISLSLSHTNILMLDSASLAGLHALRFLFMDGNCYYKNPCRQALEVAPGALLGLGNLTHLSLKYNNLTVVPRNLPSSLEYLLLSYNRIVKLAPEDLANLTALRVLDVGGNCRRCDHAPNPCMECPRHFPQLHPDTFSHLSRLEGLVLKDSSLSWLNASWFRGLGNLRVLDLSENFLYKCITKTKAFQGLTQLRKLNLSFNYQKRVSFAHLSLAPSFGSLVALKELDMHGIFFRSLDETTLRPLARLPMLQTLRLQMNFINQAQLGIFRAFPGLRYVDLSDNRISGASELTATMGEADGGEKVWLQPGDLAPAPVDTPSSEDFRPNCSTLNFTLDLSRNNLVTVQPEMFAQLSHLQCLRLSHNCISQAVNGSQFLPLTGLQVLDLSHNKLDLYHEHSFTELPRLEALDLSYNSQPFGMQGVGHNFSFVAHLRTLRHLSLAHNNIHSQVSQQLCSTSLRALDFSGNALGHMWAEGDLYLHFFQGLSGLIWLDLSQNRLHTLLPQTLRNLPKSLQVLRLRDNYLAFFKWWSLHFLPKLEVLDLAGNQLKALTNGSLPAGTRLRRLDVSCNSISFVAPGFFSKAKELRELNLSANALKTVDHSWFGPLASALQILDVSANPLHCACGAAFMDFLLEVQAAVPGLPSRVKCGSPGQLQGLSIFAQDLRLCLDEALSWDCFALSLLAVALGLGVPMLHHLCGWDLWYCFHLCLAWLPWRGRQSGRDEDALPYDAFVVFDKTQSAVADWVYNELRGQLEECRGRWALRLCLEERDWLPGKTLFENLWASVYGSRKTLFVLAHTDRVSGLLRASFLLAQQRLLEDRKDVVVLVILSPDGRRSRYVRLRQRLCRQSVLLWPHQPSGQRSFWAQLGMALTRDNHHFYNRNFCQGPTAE
HSF1 inhib: HSF1 inhibition; activity change, negative = inhibition, % at 7.5 µM (by protocol); 300,000 compounds, 0.77% hits; NIH3T3-HGL HSE-luciferase, MG132-induced, luminescence 8 h; stronger effect = lower value;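 active = more than half of replicate wells show activity change below -50%, luminescence cut by over half; inconclusive = some wells, but at most half, below -50%; inactive = no replicate well below -50%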;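 also: luciferase reports HSF-1 transcriptional activity via heat shock element; 0% = median of DMSO wells and -100% = zero luminescence signal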
NOD2 RIPK2 conf: confirmation of human NOD2-RIPK2 interaction inhibitors; AID 624370; CHO cells, NOD2-RIPK2 BLA complementation, CCF4 FRET; inhibition, % at 4.98 µM; shares compounds with NOD2 RIPK2 PPI; 1,200 compounds, 70% hits;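 active = mean inhibition across replicates above a set limit taken from the earlier primary screen, cut at about 21% in these data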;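 also: 0% = DMSO-only wells and the high end = clavulanate BLA-blocked wells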
BLA counter: hits BLA reporter in NOD2-RIPK2 inhibitor counterscreen; 1,200 compounds, 57% hits; shares compounds with NOD2 RIPK2 PPI; inhibition, % at 4.98 µM; CHO BLA reporter, CCF4 FRET ratio; AID 624371;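 active = mean inhibition above the low-control mean inhibition plus three low-control SD, cut at about 11% in these data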;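 also: 0% = DMSO only wells and 100% = clavulanate high control wells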
* marks the source's active call; other numbers are inactive results; ? = inconclusive; · = not tested or not shown.

SMILES	HSF-1 act	NOD2 RIPK2 PPI	TLR4-MyD88 BLA	TLR9-MyD88 inh	HSF1 inhib	NOD2 RIPK2 conf	BLA counter
CC(O)CNC(=O)C1CCN(Cc2ccc(OCc3ccccc3)cc2)CC1 (centres undefined)	15	7	1	-13	2	·	·
Cc1ccc(C(=O)/C=C/c2cn(CN3CCN(C)CC3)c3ccccc23)cc1	60*	24*	23	10	25	26*	38*
COc1ccc(NC(=O)C(c2ccccc2F)n2c(=O)c(-c3cc4ccccc4[nH]3)nc3ccccc32)cc1 (centres undefined)	·	50*	·	·	·	47*	69*
O=C(O)c1cc(Cl)ccc1-c1ccc(/C=C/c2cc(C(F)(F)F)[nH]c(=O)n2)o1	-5	23*	16	19	11	33*	42*
Nc1ccc2c(c1)C(=O)CCC2	·	-2	·	8	·	·	·
O=[N+]([O-])c1cc(Br)c(Nc2ccccc2)c([N+](=O)[O-])c1	8	41*	·	9	20	58*	-8
COc1cc2c3c(c1OC)C1(C=CC(=O)C=C1)CC3N(C(=O)CCC(=O)O)CC2 (centres undefined)	-3	8	·	-1	-4	·	·
C(=Cc1c[nH]c2ccccc12)c1ccc2ccccc2n1	·	29*	·	11	·	33*	47*
Cc1cc(C(=O)CN2c3cccc4cccc(c34)S2(=O)=O)c(C)n1C	·	1	·	-3	·	·	·
O=C(/C=C/c1ccccc1)n1cnnc1SC/C=C/c1ccccc1	9	-2	6	-2	0	·	·
Cc1ccc(-c2cc(-c3n[nH]c(=S)o3)c3ccccc3n2)cc1	-6	22*	4	7	1	10	7
Cc1ccc(N(C(=O)CCCC(=O)Nc2ccccn2)C(C(=O)NC2CCCC2)c2ccc(O)cc2)cc1C (centres undefined)	1	8	·	3	5	·	·
CCOC(=O)C1(CCCc2ccccc2)CCN(C(=O)c2ccoc2)CC1	38	45*	-3	-7	27	-1	-4
OC(c1cccc(CN2CCCCC2)c1)c1ncc(-c2cccc(C(F)(F)F)c2)[nH]1 (centres undefined)	·	-10	·	·	·	·	·
O=C(NC1CCCCC1)C(c1cccc2ccccc12)n1c(=O)c(-c2cc3ccccc3[nH]2)nc2ccccc21 (centres undefined)	·	38*	·	·	·	34*	62*
Cc1ccc(NC(=O)CN(C)C(=O)CSc2nc3ccccc3c(=O)n2Cc2ccco2)cc1	5	21*	11	11	-1	17	16*
Cc1occc1C(=O)N/N=C/C=C/c1ccc(N(C)C)cc1	6	27*	·	11	8	37*	37*
COCCNC(=S)N/N=C/c1ccc(-c2ccc([N+](=O)[O-])cc2)o1	20	31*	·	14	5	44*	47*
Cc1ccc(N(CC(O)CN2C(=O)NC(C)(C)C2=O)S(=O)(=O)c2ccc([N+](=O)[O-])cc2)cc1 (centres undefined)	-11	-7	·	2	0	·	·
COc1cc(CNC(=O)c2cc(C(=O)NCc3cc(OC)cc(OC)c3)n(C)n2)cc(OC)c1	·	0	·	-2	·	·	·
COc1ccc(NC(=O)N2CCNC(=O)C2CC(=O)Nc2ccc(F)cc2)cc1 (centres undefined)	5	5	·	-6	0	·	·
CN(C)/C=C1\C(=O)ON=C1c1ccccc1	-2	-5	-2	-3	1	·	·
O=C(Nc1cccnc1)c1ccc([N+](=O)[O-])o1	19	-1	·	9	10	·	·
CCN(CC)c1ccc(C=C(c2nnnn2-c2ccc(C)cc2)c2nnnn2-c2ccc(C)cc2)cc1	32	22*	18	19	0	28*	34*
S=C(NCCc1ccccc1)Nc1ccc(N2CCCCC2)cc1	25	-8	·	-14	21	·	·
COc1ccc(C)c2sc(N(CCCN(C)C)C(=O)c3ccc(S(=O)(=O)N4CCc5ccccc5C4)cc3)nc12	-44	24*	·	11	?	44*	16*
CCOC(=O)[C@@H]1[C@H]2COc3ccc(Br)cc3[C@@H]2N2C(=O)N(c3ccc(C)cc3)C(=O)[C@@]12C	·	0	·	-14	·	·	·
CCOC(=O)Nc1ccc2c(c1)N(C(=O)CCN(CC)CC)c1ccccc1S2=O (centres undefined)	40	31*	·	2	37	13	1
